# Reference: ChEMBL document CHEMBL3988442, “University of Dundee, Small-Polar-MMV Screening Library” (2021)
# Among all 66,000 compounds or so, about 960 (1.5%) showed an effect of 50% or more. Only a selection was taken, and strong results are over-represented in it overall.
# System: Trypanosoma brucei
# Experiment: Trypanosoma brucei 72 hour study
# Type: functional, organism-based
# Design: scale not given: in the data most compounds retested in dose-response had high values
smiles,measurement,setting,value
COc1ccccc1CC1CCCN(CCC#N)C1 (stereo not drawn),Percent Effect,"30 µM, 30.03 µM",-5.815%
CO[C@H]1CN(C(C)C)C[C@@H]1NC(=O)Nc1ccc(C(F)(F)F)cc1,Percent Effect,"30 µM, 30.03 µM",82.01%
CC1(C(=O)N2CCOCC2)CNCCO1.Cl (stereo not drawn),Percent Effect,"30.3 µM, […]",-3.709%
CC(C)C1CN(S(C)(=O)=O)CCCN1Cc1ccc(F)cc1 (stereo not drawn),Percent Effect,"30 µM, 30.03 µM",-25.6%
CCCn1cc(-c2cc(-c3cc(CC)n[nH]3)c(C#N)c(N)n2)c(C)n1,Percent Effect,"30 µM, 30.03 µM",41.43%
Cc1cc(C(=O)N2CCN(c3nc4c(C(C)C)cccc4s3)CC2)no1,Percent Effect,"30 µM, 30.03 µM",-24.13%
CC(=O)N1CCCC2(C1)CN(c1nncs1)CCO2.O=C(O)C(F)(F)F (stereo not drawn),Percent Effect,"30.3 µM, […]",-90.31%
CN(C)CCn1ccc2cc(NC(=O)NCc3ncnn3C)ccc21,Percent Effect,"30.3 µM, […]",-3.411%
O=C1NCC2(CCCN(CCc3ccccc3)C2)Oc2ccccc21 (stereo not drawn),Percent Effect,"30.3 µM, […]",-38.35%
NC(=O)NCC1CCCCN1C(=O)c1cccc(Cl)c1 (stereo not drawn),Percent Effect,"30.3 µM, […]",-13.75%
COc1ccc(CN2CCc3nc4ccsc4c(=O)n3CC2)c(C)c1C,Percent Effect,"30.3 µM, […]",7.671%
Cc1ccc(CN2CCc3nnc(CN4CCCC4=O)n3CC2)o1.O=C(O)C(F)(F)F,Percent Effect,"30.3 µM, […]",11.51%
O=C(CCn1cccc1)N1CCc2[nH]nc(COc3ccccc3)c2C1,Percent Effect,"30 µM, 30.03 µM",-16.91%
Cc1ccc(CNCc2cccc3cccnc23)c(OC2CCOC2)c1 (stereo not drawn),Percent Effect,"30 µM, 30.03 µM",98.1%
CCC(CC)C(=O)N1CCc2nc(N3CCCC3)nc(C)c2CC1,Percent Effect,"30 µM, 30.03 µM",-41.54%
O=C(Cc1ccc2c(c1)CCCC2)Nc1cccnc1N1CCSCC1,Percent Effect,"30 µM, 30.03 µM",7.169%
CN1C[C@@H]2CC[C@H](CC1=O)N2C(=O)c1ccc(-c2ccccc2)[nH]c1=O,Percent Effect,"30.3 µM, […]",2.014%
C/N=C1\c2cc3cc(OC)ccc3n2CCN1C.Cl,Percent Effect,"30 µM, 30.03 µM",-36.23%
O=C(O)CCn1ccc2c(nnc3c(-c4ccc(F)cc4)cnn32)c1=O,Percent Effect,"30 µM, 30.03 µM",-41.42%
CC(c1cn2ncsc2n1)N1Cc2ncccc2C1=O (stereo not drawn),Percent Effect,"30.3 µM, […]",6.941%
Cc1[nH]nc(CCC(=O)N2CCc3ncnc(NCCO)c3CC2)c1C,Percent Effect,"30 µM, 30.03 µM",-37%
CN(CCn1cnnc1)S(=O)(=O)c1ccc(C(F)(F)F)nc1,Percent Effect,"30 µM, 30.03 µM",-27.18%
CCOCc1cnc2n1CCN(C(=O)c1ccoc1C)C2C (stereo not drawn),Percent Effect,"30.3 µM, […]",-34.9%
N#Cc1cn(C2CC2)c(=O)n(Cc2noc(-c3cccs3)n2)c1=O,Percent Effect,"30.3 µM, […]",18.62%
Cc1cc(NCCN)nc2ccccc12.O=[N+]([O-])O,Percent Effect,"30.3 µM, […]",-46.24%
CCc1ccc(-c2cc(C(F)(F)F)nc(N3CCC(N)CC3)n2)cc1,Percent Effect,"30.3 µM, […]",100.3%
Cc1cnc(CN(Cc2ccc(Cl)s2)C2CCN(C)C2)o1 (stereo not drawn),Percent Effect,"30 µM, 30.03 µM",-5.686%
O=c1[nH][nH]cc1-c1ccnc(NCCc2cccc(O)c2)n1,Percent Effect,"30.3 µM, […]",-16.62%
COc1ccc(CN2CCC[C@H]2c2nc(-c3cncnc3N)no2)cc1,Percent Effect,"30.3 µM, […]",-48.86%
CNC(=O)Nc1cc(-c2ccccc2C)nn1CCO,Percent Effect,"30 µM, 30.03 µM",-25.05%
CC(C)N1CCC2(CC1)CC(NCc1ccccn1)c1ccccc1O2.O=C(O)C(F)(F)F.O=C(O)C(F)(F)F.O=C(O)C(F)(F)F (stereo not drawn),Percent Effect,"30 µM, 30.03 µM",2.75%
NC(=O)COc1ccc(C2NC(=O)CN2Cc2ccc(Br)cc2)cc1 (stereo not drawn),Percent Effect,"30 µM, 30.03 µM",-15.28%
CN1CCN(S(=O)(=O)c2cccnc2)c2cnccc21,Percent Effect,"30.3 µM, […]",-3.164%
CC(=O)N(C)C1CCN(C(=O)c2cccc3c2ccn3C)CC1,Percent Effect,"30.3 µM, […]",1.635%
CN(C)[C@@H]1CN(Cc2ccccc2O)C[C@H]1c1cn(C)c2ccccc12.Cl,Percent Effect,"30.3 µM, […]",100%
COc1cccc(-c2cc(NCCN(C)C)nc3[nH]ccc23)n1,Percent Effect,"30.3 µM, […]",96.05%
O=C(Cc1cccc(F)c1)N1C[C@H]2CN(Cc3ccccn3)C[C@H]2C1.O=C(O)C(F)(F)F,Percent Effect,"30.3 µM, […]",-6.988%
Cc1cnn(C2CN(Cc3nnc(C4CC4)o3)C2)c1,Percent Effect,"30.3 µM, […]",93.44%
CC(=O)N(Cc1ncc(C)o1)C1CCN(Cc2ccc(F)c(F)c2)C1 (stereo not drawn),Percent Effect,"30 µM, 30.03 µM",-4.591%
CCCN1CCC(NC(=O)c2csc(C)c2C)CC1,Percent Effect,"30.3 µM, […]",-65.99%
Cc1ccc(CN(CCCn2ccnc2)Cc2c[nH]cn2)s1.O=C(O)CC(O)(CC(=O)O)C(=O)O,Percent Effect,"30.3 µM, […]",1.137%
CN(Cc1ccccc1)C1COC2(CCN(Cc3nccs3)CC2)C1.O=C(O)C(F)(F)F (stereo not drawn),Percent Effect,"30 µM, 30.03 µM",56.78%
CC(=O)N1CCN(Cc2ccco2)CC2(CC(=O)N(C)C2)C1.O=C(O)C(F)(F)F (stereo not drawn),Percent Effect,"30.3 µM, […]",-65.74%
CCOc1cc2c(cc1CNC(Cc1cccs1)c1nccs1)OCO2.Cl (stereo not drawn),Percent Effect,"30.3 µM, […]",-21.18%
COc1ccc2c(c1)CN(c1nc(C)cc(C)n1)CC2,Percent Effect,"30.3 µM, […]",100.3%
CCc1n[nH]c(C2CN(C(=O)CCn3ccccc3=O)CCO2)n1 (stereo not drawn),Percent Effect,"30.3 µM, […]",7.899%
CN(C)[C@@H]1CN(Cc2ccc(O)cc2)C[C@H]1c1cn(C)c2ccccc12.Cl,Percent Effect,"30.3 µM, […]",10.26%
Cc1cncc(NC(=O)c2ccc(CN3CC[C@H](O)C3)cc2)c1,Percent Effect,"30.3 µM, […]",-21.22%
COc1cccc(N2CCN(CC(O)c3cc(C)sc3C)CC2)c1 (stereo not drawn),Percent Effect,"30.3 µM, […]",80.96%
NC1(C(=O)NCC2CCCN(Cc3ccccc3F)C2)CCCC1 (stereo not drawn),Percent Effect,"30 µM, 30.03 µM",-11%
Cc1ccc2c(c1)C(NCc1ccccn1)CC2 (stereo not drawn),Percent Effect,"30 µM, 30.03 µM",31.05%
Cc1oc(-c2cc(F)cc(F)c2)nc1CN1C[C@@H](C)NC[C@@H]1C,Percent Effect,"30.3 µM, […]",16.81%
O=C(O)C1CCCN1c1nc(-c2ccc(Cl)cc2)cc(C(F)(F)F)n1 (stereo not drawn),Percent Effect,"30 µM, 30.03 µM",-38.97%
Cc1nc(NCc2cccnc2)cc(C2COCCN2)n1 (stereo not drawn),Percent Effect,"30.3 µM, […]",-2.285%
Cc1cccc(N2CCC3(CCCN(C(=O)c4cccnc4)C3)CC2)n1.O=C(O)C(F)(F)F.O=C(O)C(F)(F)F,Percent Effect,"30 µM, 30.03 µM",-24.82%
Cc1ccc(S(=O)(=O)Nc2ccc(=O)n(C)c2)c(Br)c1,Percent Effect,"30.3 µM, […]",-36.73%
Cc1cc(N2C[C@H](C3CC3)[C@@H](N)C2)nc(N2CCCCC2)n1,Percent Effect,"30 µM, 30.03 µM",-8.75%
Cc1oncc1C(=O)N1CC2CC1(C(=O)N(C)C)C2,Percent Effect,"30.3 µM, […]",-15.18%
Cn1cc(-c2ncc(C(=O)NCCCn3ccccc3=O)s2)cn1,Percent Effect,"30 µM, 30.03 µM",73.43%
CC(C)(N)C(=O)N1CCCC(C(=O)c2ccc(C(C)(C)C)cc2)C1 (stereo not drawn),Percent Effect,"30.3 µM, […]",89.7%
COCC(=O)N1CCN(Cc2cc(-c3ccncc3)nn2C)CC1,Percent Effect,"30.3 µM, […]",-0.9188%
CC(Nc1cccc(F)c1C#N)c1cccc(S(N)(=O)=O)c1 (stereo not drawn),Percent Effect,"30 µM, 30.03 µM",70.17%
Cc1cn2cc(-c3nc4c([nH]3)CCCNC4=O)nc2s1,Percent Effect,"30 µM, 30.03 µM",81.5%
Cc1ccc(C(=O)N2CC(=O)N(Cc3cccs3)CC(O)C2)cc1 (stereo not drawn),Percent Effect,"30.3 µM, […]",2.037%
COCC(=O)NCc1cnc(C)nc1-c1cn(C)c2ccc(OC)cc12,Percent Effect,"30.3 µM, […]",-5.457%
CCCc1cncnc1N1CCC(NCc2ccc(O)cc2)CC1,Percent Effect,"30 µM, 30.03 µM",63.63%
O=C(O)c1cc(-c2ccc3c(c2)OCO3)cc(S(=O)(=O)NC2CC2)c1,Percent Effect,"30 µM, 30.03 µM",-10.73%
Cc1ccc(C(=O)N2C[C@H]3CCC[C@@]3(COc3ccccn3)C2)nc1.O=C(O)C(F)(F)F.O=C(O)C(F)(F)F,Percent Effect,"30 µM, 30.03 µM",43.42%
CCCc1cc(C(=O)N2CC(c3ccncc3)C2)ccn1,Percent Effect,"30.3 µM, […]",-10.84%
CCCc1cc(C(=O)N2C[C@H](O)[C@@H](N3CCCC3)C2)ccn1,Percent Effect,"30.3 µM, […]",-5.682%
CN1C(=O)CC(c2cnn(C)c2)C12CCN(CC1CCOCC1)CC2.O=C(O)C(F)(F)F (stereo not drawn),Percent Effect,"30.3 µM, […]",-2.852%
Cc1noc(C)c1CN1CCn2cc(CN3CCCC3)nc2C1.O=C(O)C(F)(F)F.O=C(O)C(F)(F)F,Percent Effect,"30.3 µM, […]",0.2362%
Cc1ccc(CN2CCc3ncnc(-c4ccncc4)c3CC2)o1.O=C(O)C(F)(F)F.O=C(O)C(F)(F)F,Percent Effect,"30.3 µM, […]",-37.96%
Nc1ncncc1-c1noc([C@@H]2CCCN2CC2CC2)n1,Percent Effect,"30.3 µM, […]",-4.914%
Nc1ncncc1-c1noc([C@@H]2CCCN2Cc2cccnc2)n1,Percent Effect,"30.3 µM, […]",-3.258%
Nc1ncncc1-c1noc([C@@H]2CCCN2CCCc2ccccc2)n1,Percent Effect,"30.3 µM, […]",101.5%
O=C(O)C(F)(F)F.O=C(O)C(F)(F)F.c1cncc(-c2nnn3c2COCC(CNC2CCOCC2)C3)c1 (stereo not drawn),Percent Effect,"30 µM, 30.03 µM",-0.7004%
CC(=O)N1C[C@@H](c2ccsc2)[C@@H]2CN(Cc3ccccc3)CC[C@@H]21,Percent Effect,"30 µM, 30.03 µM",3.298%
COc1cccc([C@H]2CN(C(C)=O)[C@@H]3CCN(Cc4ccsc4)C[C@H]23)c1.Cl,Percent Effect,"30.3 µM, […]",96.3%
COc1cccc(CN2CC[C@H]3[C@@H](C2)[C@H](c2ccsc2)CN3C(C)=O)c1,Percent Effect,"30.3 µM, […]",-3.85%
Cc1nnsc1C(=O)N1C[C@H]2CC[C@@H]1CN(c1cnccn1)C2,Percent Effect,"30 µM, 30.03 µM",0.47%
Cc1cnc2c(c1NCc1cccnc1)c(=O)n(C)c(=O)n2C,Percent Effect,"30 µM, 30.03 µM",-45.54%
CCc1noc(CN2CCN(C(=O)C3CC3)CC2)n1,Percent Effect,10 µM,-20.32%
CCS(=O)(=O)NCc1nc(C)cc(N2CCOCC2)n1,Percent Effect,"30 µM, 30.03 µM",-12.8%
CCS(=O)(=O)NCc1nc(C)cc(N2CCCCC2)n1,Percent Effect,"30 µM, 30.03 µM",-14.09%
CCCS(=O)(=O)NCc1nc(C)cc(N2CCCC2)n1,Percent Effect,"30 µM, 30.03 µM",60.24%
O=S(=O)(Cc1ccccc1)NCc1nnc2n1CCC2,Percent Effect,"30 µM, 30.03 µM",-38.65%
CCS(=O)(=O)NCc1nc(C)cc(N2CCCC2)n1,Percent Effect,"30 µM, 30.03 µM",4.691%
Cc1cc(N2CCCC2)nc(CNS(=O)(=O)Cc2ccccc2)n1,Percent Effect,"30 µM, 30.03 µM",99.66%
O=C1[C@H]2CC[C@H](CN(Cc3nnc(C4CC4)o3)C2)N1Cc1cscn1,Percent Effect,"30 µM, 30.03 µM",-30.68%
CCN1CCOCC12CCN(C(=O)C1CCC1)CC2.O=C(O)C(F)(F)F,Percent Effect,"30.3 µM, […]",-58.96%
Cc1ccc(F)cc1NS(=O)(=O)c1cc2c(c(C(=O)O)c1)OCCO2,Percent Effect,"30.3 µM, […]",-13.96%
O=C(O)C(F)(F)F.O=C(c1ccco1)N1C[C@H]2CCCN(Cc3nccs3)[C@H]2C1,Percent Effect,"30 µM, 30.03 µM",20.08%
